Bioassay records as filed in PubChem.
TEAD-YAP block: TEAD-YAP interaction inhibition, primary screen, TEAD-YAP interaction inhibitor project, luminescence, HEK-TIYL cells. TEAD-Gal4/YAP UAS-luciferase luminescence. inhibition, % at 9.12 µM. 640,000 tested, 1.4% active; in the data active means inhibition above about 32%;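 further: 0% = median of test compound wells and 100% = reference inhibitor wells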
GPR151 activ: activators of human GPR151, primary screen, cell-based, PathHunter beta-arrestin, luminescence | activation, % at 11.2 µM | AID 1508602, 2020 | PathHunter beta-arrestin GPR151 cells | G-protein coupled receptor 151 (Homo sapiens), Q8TDV0 | 650,000 tested, 1% active; in the data active means activation above about 4.9%;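 further: 0% = median of compound wells and 100% = cells with positive control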
FBW7 act: FBW7 E3 ligase activators, primary screen, biochemical, AlphaScreen, human. AlphaScreen FBW7–phospho-cyclin E peptide binding, activator screen. normalized activity (activation), % at 26.1 µM. 650,000 tested, 0.13% active; in the data active means normalized activity above about 1.9%;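 further: purified mutant Fbw7 with reduced substrate affinity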
MITF primary: MITF inhibitors, primary screen, biochemical, AlphaScreen, human; Microphthalmia-associated transcription factor (Homo sapiens), O75030; AlphaScreen MITF homodimerization, bead proximity signal; inhibition, % at 2.6 µM; 650,000 tested, 0.91% active; in the data active means inhibition above about 50%;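 further: 0% = vehicle wells with protein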
Target sequence (O75030 whole entry, looked up): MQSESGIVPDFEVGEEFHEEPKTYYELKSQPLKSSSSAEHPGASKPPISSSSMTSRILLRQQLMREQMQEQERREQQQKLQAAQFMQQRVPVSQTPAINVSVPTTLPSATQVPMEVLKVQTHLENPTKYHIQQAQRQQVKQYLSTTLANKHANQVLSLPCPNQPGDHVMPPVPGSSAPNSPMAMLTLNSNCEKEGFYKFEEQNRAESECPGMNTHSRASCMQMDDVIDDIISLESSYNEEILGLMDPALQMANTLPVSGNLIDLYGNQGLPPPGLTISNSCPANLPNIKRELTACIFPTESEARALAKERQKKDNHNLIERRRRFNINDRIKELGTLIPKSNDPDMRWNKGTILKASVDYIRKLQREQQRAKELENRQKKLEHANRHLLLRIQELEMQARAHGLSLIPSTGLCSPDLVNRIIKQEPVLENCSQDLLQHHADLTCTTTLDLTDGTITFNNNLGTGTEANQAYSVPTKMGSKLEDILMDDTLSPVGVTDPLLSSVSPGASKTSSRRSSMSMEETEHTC
Numbers without * were called inactive; . = not tested or not shown. An excerpt weighted towards active compounds, which were near 3.5% of everything screened.

SMILES	TEAD-YAP block	GPR151 activ	FBW7 act	MITF primary
CC(C)CC(=O)Nc1ccc(S(=O)(=O)N2CCC(c3nc4ccccc4[nH]3)CC2)cc1	34.4*	1.4	0.3	19.9
NC(=O)c1cnn(-c2ccnc(NC(=O)Cc3ccc(F)cc3)c2)c1	75.5*	0.1	0.5	-16.6
Cc1cc(NC2CCN(Cc3ccccc3)CC2)nc(Nc2ccc(-n3ccnc3)cc2)n1	-6.7	1.4	0.1	16.7
Cc1csc(NC(=O)CCN2C(=O)/C(=C/C=C/c3ccccc3)SC2=S)n1	-14.2	0.0	-0.4	60.7*
CCOC(=O)c1c(C)c(C(=O)Nc2ccc(C(=O)OC)cc2)c(C)n1CC	-4.5	0.8	-0.2	3.3
COC(=O)c1c(C)oc2ccc(N(C(=O)c3ccncc3)S(=O)(=O)c3ccc(Cl)cc3)cc12	4.3	2.3	0.1	12.0
CCc1nnc(NC(=O)c2sc3nc4c(cc3c2N)CCC4)s1	-75.6	-1.3	0.2	1.1
O=[N+]([O-])c1cc(F)ccc1NC(=S)NCc1ccco1	-0.7	-0.6	0.1	6.4
C/C(=N/Nc1nc(-c2ccccc2)cs1)C(C)(C)C	60.9*	-0.1	-0.3	3.6
CCc1nc2sc(C(N)=O)c(N)c2c2c1CCCC2	38.2*	-1.3	0.2	-15.4
Nc1nonc1-c1nc2ccccc2n1CC(=O)Nc1ccccc1C(F)(F)F	34.2*	-1.1	-0.1	2.7
CCOc1ccc2[nH]c(=O)c(CN(Cc3cccs3)C(=O)CC)cc2c1	33.3*	0.8	-0.1	9.7
COc1cccc(NC(=O)c2ccc(C)cc2Cl)c1	67.2*	-2.8	0.2	13.2
Cc1ccc(C(=O)[C@@H]2[C@@H](c3ccccc3F)C(C#N)(C#N)[C@H]3C=Cc4ccccc4N23)cc1	-12.5	-0.2	-0.3	-7.0
CC(C)c1ccc(NC(=O)c2ccc(N(C)C)cc2)cc1	-46.0	0.5	0.6	5.8
O=C(NCCC1=CCCCC1)C(=O)Nc1cccc(C(F)(F)F)c1	7.3	0.3	0.1	0.8
CCN=C1SC(CC(=O)Nc2cccc(OC)c2)C(=O)N1CC (stereo unspecified)	-1.9	-0.6	0.8	23.6
Cn1c2ccc(F)cc2c2nnc(SCC(=O)N3CCOCC3)nc21	-9.4	0.2	-0.1	-3.8
CCS(=O)(=O)c1ncc(Cl)c(C(=O)Nc2ccc(OC)c(Cl)c2)n1	49.7*	-1.8	0.7	15.6
N#CC1=C(N)Oc2ccc3ccccc3c2C1c1cccnc1 (stereo unspecified)	57.3*	0.7	-0.1	-3.4
COc1cc(NC(=S)NC(=O)/C=C/c2ccco2)ccc1NC(=O)c1ccco1	48.8*	3.3	0.7	29.4
O=C(NNc1ccc([N+](=O)[O-])cc1[N+](=O)[O-])c1ccccc1	73.0*	-0.3	-0.3	14.1
COc1cc2c(cc1O)CC[C@@H]1[C@@H]2CC[C@]2(C)[C@@H](O)CC[C@@H]12	53.1*	-1.4	0.1	16.5
C[C@H]1O[C@@H](O[C@H]2[C@@H](O)C[C@H](O[C@H]3[C@@H](O)C[C@H](O[C@H]4CC[C@@]5(C)[C@H](CC[C@@H]6[C@@H]5C[C@@H](O)[C@]5(C)[C@@H](C7=CC(=O)OC7)CC[C@]65O)C4)O[C@@H]3C)O[C@@H]2C)C[C@H](O)[C@@H]1O	.	0.2	0.1	7.7
c1cc(Nc2nc3ncnc(Nc4ccc(N5CCOCC5)cc4)c3[nH]2)ccn1	43.3*	-2.1	-0.3	14.8
SMILES	TEAD-YAP block	GPR151 activ	FBW7 act	MITF primary
COCCNC(=O)c1cc2c(=O)n3cccc(C)c3nc2n1C	7.3	1.1	0.0	9.3
C=CCOc1ccc(Oc2cc(C)nc(Cl)n2)nn1	8.6	0.0	-0.1	8.0
COC(=O)c1c(NC(=O)c2ccc(S(=O)(=O)N3CCCC(C)C3)cc2)sc2c1CCN(C(C)C)C2 (stereo unspecified)	-0.3	0.5	-0.1	-14.6
Clc1ccccc1N1CCN(Cc2ccco2)CC1	-0.1	-0.5	0.0	1.9
COc1cc(C2CC(c3c(O)ccc4ccccc34)=NN2)ccc1O (stereo unspecified)	60.6*	-6.3	-0.2	-0.8
CC(=O)NC(c1ccc(C(C)C)cc1)c1cc(Cl)c2cccnc2c1O (stereo unspecified)	38.4*	-1.7	0.0	11.1
